This passage reports growth results from PubChem BioAssay (NCI).

Test systems include SK-MEL-2 melanoma; EKVX NSCLC; SN12C renal; UO-31 renal; TK-10 renal; ACHN renal; A498 renal; MOLT-4 leukemia; SR leukemia; RPMI-8226 leukemia; OVCAR-8 ovarian; OVCAR-5 ovarian; OVCAR-4 ovarian; SK-OV-3 ovarian; IGROV1 ovarian; OVCAR-3 ovarian; HS 578T breast; NCI/ADR-RES ovarian; CCRF-CEM leukemia.
Holding throughout (assay): NCI-60 one-dose screen, 48 h (100 = growth as untreated, 0 = no growth, -100 = all killed)
What all share (conditions): 10 µM unless noted

About 83,000 compounds went through this panel and 20% of them were active in at least one assay; those are over-represented in the sample as a whole.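 Compound tested at a single concentration for 48 hours in 96-well plates; a percent growth value below 10 was scored as active.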 A number with no mark means an inactive call. The source made the active and inactive calls.

For the compound `O=C(Cn1c2ccccc2c2ccncc21)N/N=C/c1cc(O)c(O)c(O)c1`, the growth in the assay with SK-MEL-2 melanoma is 98.9%; in the assay with EKVX NSCLC, 109%; in the assay with SN12C renal, 104%; in the assay on UO-31 renal, 98.6%; in the assay on TK-10 renal, 107%; with ACHN renal it was 108%. Besides, the growth with A498 renal is 97.5%; with MOLT-4 leukemia, 88.4%; with SR leukemia it was 106%; with RPMI-8226 leukemia, 100%; in the assay on OVCAR-8 ovarian it was 103%; in the assay on OVCAR-5 ovarian it was 111%. Also, the growth in the assay on OVCAR-4 ovarian is 110%; in the assay with SK-OV-3 ovarian it was 99.4%; in the assay on IGROV1 ovarian it was 107%; with OVCAR-3 ovarian it was 106%; in the assay on HS 578T breast, 105%; in the assay with NCI/ADR-RES ovarian, 103%.

`Clc1ccc2c(c1)nnn1c3ncccc3c(Br)c21`: the growth is 93% in the assay on SK-MEL-2 melanoma; 29.2% in the assay with EKVX NSCLC; 91.9% with SN12C renal; 58.9% with UO-31 renal; 78.8% with TK-10 renal; 78.4% in the assay on ACHN renal. In addition, the growth is 70.5% in the assay on A498 renal; 86.4% in the assay on CCRF-CEM leukemia; 115% in the assay on MOLT-4 leukemia; 83.2% in the assay on RPMI-8226 leukemia; 71.9% in the assay on OVCAR-8 ovarian; 101% with OVCAR-5 ovarian. Also, the growth is 77.1% with OVCAR-4 ovarian; 51.3% in the assay with SK-OV-3 ovarian; 70.8% in the assay with OVCAR-3 ovarian; 16.7% in the assay on HS 578T breast; 85.8% in the assay with NCI/ADR-RES ovarian.

Consider `CC1=C[S+](c2ccccc2)c2cccc3cc4ccccc4c1c23` (stereo unspecified), for which the growth is -65.2% (active) with SK-MEL-2 melanoma; -1.91% (active) with EKVX NSCLC; -60.2% (active) in the assay with SN12C renal; -39.5% (active) with UO-31 renal; 2.15% (active) in the assay with TK-10 renal; 15.3% in the assay with ACHN renal. Further, the growth was 27.5% in the assay with A498 renal; 4.35% (active) in the assay on CCRF-CEM leukemia; -23.5% (active) in the assay on MOLT-4 leukemia; -32.5% (active) in the assay with RPMI-8226 leukemia; -9.27% (active) with OVCAR-8 ovarian; -32.7% (active) in the assay with OVCAR-5 ovarian. In addition, the growth in the assay on OVCAR-4 ovarian is 17.4%; in the assay on SK-OV-3 ovarian, 0.639% (active); in the assay with HS 578T breast it was 69.5%; with NCI/ADR-RES ovarian it was 27%.

Regarding `CC(=O)O[C@@H]1[C@@H](OC(C)=O)[C@H](OC(C)=O)CO[C@H]1Nc1cccc2ccccc12`, the growth was 82.3% in the assay on SK-MEL-2 melanoma; 99.8% in the assay with EKVX NSCLC; 94.3% with SN12C renal; 62.4% in the assay with UO-31 renal; 115% in the assay on TK-10 renal; 98.8% in the assay with ACHN renal. For the same compound, the growth is 101% in the assay with A498 renal; 71.7% in the assay on CCRF-CEM leukemia; 87.9% in the assay with RPMI-8226 leukemia; 102% in the assay on OVCAR-8 ovarian; 100% in the assay with OVCAR-5 ovarian; 103% with OVCAR-4 ovarian. Also, the growth with OVCAR-3 ovarian was 95.7%; in the assay with HS 578T breast it was 96.3%; in the assay with NCI/ADR-RES ovarian, 95.9%.

On to `C=C1C(=O)O[C@H]2[C@H]1CC/C(COC(=O)c1ccc(C#N)cc1)=C\CC[C@@]1(C)O[C@@H]21`, for which the growth was 37.9% with SK-MEL-2 melanoma; 16% in the assay on EKVX NSCLC; 17.4% in the assay on SN12C renal; -1.25% (active) in the assay on UO-31 renal; 40.2% in the assay on TK-10 renal; 0.811% (active) in the assay with ACHN renal. In addition, the growth in the assay on A498 renal is 99.7%; in the assay with CCRF-CEM leukemia, -25.8% (active); in the assay with MOLT-4 leukemia, -29.3% (active); in the assay on RPMI-8226 leukemia, -35.8% (active); in the assay with OVCAR-8 ovarian, 1.03% (active); in the assay with OVCAR-5 ovarian it was 34.5%. For the same compound, the growth was 35.9% in the assay on OVCAR-4 ovarian; 7.59% (active) with IGROV1 ovarian; -10.7% (active) in the assay with OVCAR-3 ovarian; 70% with HS 578T breast; 54.5% with NCI/ADR-RES ovarian.

Turning to `COc1ccc2c(c1)nnn1c3ncccc3c(N=O)c21`, the growth is -65.9% (active) in the assay with SK-MEL-2 melanoma; 15% with EKVX NSCLC; -80.4% (active) with SN12C renal; -99.3% (active) in the assay with UO-31 renal; -15.1% (active) in the assay on TK-10 renal; -30.8% (active) in the assay with ACHN renal. The growth in the assay on A498 renal was 31.9%; in the assay with CCRF-CEM leukemia, -22.8% (active); in the assay with MOLT-4 leukemia, -55.6% (active); in the assay with RPMI-8226 leukemia it was -56.2% (active); in the assay on OVCAR-8 ovarian it was -30.3% (active); in the assay with OVCAR-5 ovarian, -0.558% (active). Moreover, the growth in the assay on OVCAR-4 ovarian was 9.93% (active); in the assay with SK-OV-3 ovarian, 9.38% (active); in the assay with OVCAR-3 ovarian, -91.3% (active); in the assay on HS 578T breast it was -29.7% (active); in the assay on NCI/ADR-RES ovarian, -8.17% (active).

In the case of `CCCc1nn2c(CCC(=O)c3nc4ccc([N+](=O)[O-])cc4[nH]3)nnc2s1`, the growth with SK-MEL-2 melanoma was 87.5%; in the assay on EKVX NSCLC, 95.6%; with SN12C renal, 101%; in the assay with UO-31 renal it was 80.7%; in the assay with TK-10 renal it was 133%; in the assay with ACHN renal, 102%. The growth in the assay with A498 renal is 123%; in the assay on CCRF-CEM leukemia, 109%; in the assay on RPMI-8226 leukemia, 133%; with OVCAR-8 ovarian it was 109%; with OVCAR-5 ovarian it was 97.5%; in the assay with OVCAR-4 ovarian, 100%. In addition, the growth in the assay on SK-OV-3 ovarian is 110%; with IGROV1 ovarian, 101%; in the assay with OVCAR-3 ovarian it was 109%; with HS 578T breast, 91.1%.

For `CC(C(=O)O)N1C(N)=NNC1c1ccccc1O` (stereo unspecified), the growth is 99.7% in the assay on SK-MEL-2 melanoma; 50.6% in the assay on EKVX NSCLC; 93.4% in the assay on SN12C renal; 66.3% with UO-31 renal; 148% in the assay on TK-10 renal; 87.3% in the assay with ACHN renal. For the same compound, the growth in the assay on A498 renal is 98.8%; with CCRF-CEM leukemia it was 82.7%; in the assay with MOLT-4 leukemia, 68.1%; in the assay with RPMI-8226 leukemia it was 73.1%; in the assay with OVCAR-8 ovarian it was 90.2%; in the assay with OVCAR-5 ovarian it was 108%. Moreover, the growth is 76.3% with OVCAR-4 ovarian; 105% with SK-OV-3 ovarian; 70.9% in the assay on IGROV1 ovarian; 83% with OVCAR-3 ovarian; 91.1% with HS 578T breast; 83.8% with NCI/ADR-RES ovarian.

As for `O=C(CNc1cccnc1)Nc1ccc(C(=O)/C=C/c2ccc(Cl)cc2)cc1`, the growth was 84.4% with SK-MEL-2 melanoma; 95% with EKVX NSCLC; 88.7% with SN12C renal; 77.7% in the assay with UO-31 renal; 106% with TK-10 renal; 101% in the assay on ACHN renal. In addition, the growth was 86.9% in the assay with A498 renal; 26.6% in the assay on CCRF-CEM leukemia; 21.7% in the assay with RPMI-8226 leukemia; 98.1% in the assay with OVCAR-8 ovarian; 92.7% with OVCAR-5 ovarian; 87.1% in the assay with OVCAR-4 ovarian. Moreover, the growth with SK-OV-3 ovarian was 111%; in the assay with IGROV1 ovarian, 95.1%; in the assay with OVCAR-3 ovarian it was 89.8%; in the assay with HS 578T breast it was 82.1%; with NCI/ADR-RES ovarian, 98%.
